# Assay results published in PubChem BioAssay (NCATS).
# Results filed as inconclusive are left out. Unmarked numbers belong to inactive results. Activity calls are given as the source filed them. Calls come from the whole dose curve; as a rule, active = well fitted activation curve with a large enough effect; inconclusive = small, poorly fitted or top-dose-only effect; inactive = no such curve, though single readings can be large or run the other way.
# Molecular target: Cellular tumor antigen p53 (Homo sapiens) (UniProt P04637)
# Sequence (P04637 whole entry, looked up): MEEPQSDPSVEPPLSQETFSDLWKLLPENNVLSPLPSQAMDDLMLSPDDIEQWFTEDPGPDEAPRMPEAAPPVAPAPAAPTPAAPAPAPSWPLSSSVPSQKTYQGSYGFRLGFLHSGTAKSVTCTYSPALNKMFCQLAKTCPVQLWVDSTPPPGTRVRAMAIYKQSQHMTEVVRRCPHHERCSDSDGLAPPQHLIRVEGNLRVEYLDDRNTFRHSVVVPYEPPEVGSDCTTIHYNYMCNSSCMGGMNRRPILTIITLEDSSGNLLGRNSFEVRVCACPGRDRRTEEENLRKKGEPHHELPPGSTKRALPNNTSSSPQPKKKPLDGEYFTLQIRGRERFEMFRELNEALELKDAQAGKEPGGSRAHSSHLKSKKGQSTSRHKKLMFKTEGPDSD
# Assay: Primary qHTS for small molecule compounds that upregulate eGFP-tagged delta133p53alpha (in N-terminal) cells. (AID 2060322); note: nearly all actives have a fitted effect of over 75% in size;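 for activation: series mostly up to about 56 µM; 0% = DMSO vehicle and 100% = reference activator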
# Conditions: NCI-H358 eGFP-delta133p53alpha fluorescence, 24 h; activation: active compounds read high
# Procedure, shortened: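 NCI-H358 cells pre-induced 24 h with 10 ng/ml doxycycline to express N-terminal eGFP-delta133p53alpha, then dosed 24 h at 37C without doxycycline; fixed, Hoechst-stained, GFP intensity by laser scanning cytometry, normalized to DMSO (0%) and 57.5 uM 5-azacytidine (100%).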
# Potency is the fitted concentration of half-maximal effect.
SMILES,activation,Potency
O=C(/C=C/c1ccc(O)cc1)OC1[C@H](O)CC(O)(C(=O)O)C[C@H]1O (stereo partly drawn),-0.763%,
Fc1ccc(-c2c3cccc(C(F)(F)F)c3nn2Cc2ccc(F)cc2Cl)cc1,-8.11%,
CC(=O)OC[C@@]12[C@@H](OC(C)=O)C[C@@H](C)[C@](C)([C@@H]3C[C@H]4C=CO[C@H]4O3)[C@H]1CCC[C@]21CO1,0%,
C=C1C[C@]23C[C@H]1CC[C@H]2[C@]1(C)CCC[C@@]2(CO)C(=O)O[C@H]([C@H]21)[C@@H]3O,-6.11%,
CC1=CC(=O)CC(C)(C)C1CCC(C)O[C@@H]1O[C@H](CO[C@@H]2OC[C@@H](O)[C@H](O)[C@H]2O)[C@@H](O)[C@H](O)[C@H]1O (stereo partly drawn),-10.7%,
CC(C)c1cc2c(c(O)c1O[C@@H]1O[C@H](CO)[C@@H](O)[C@H](O)[C@H]1O)CC1(O)CCC(O)C(C)(C)C1CC2 (stereo partly drawn),-22.1%,
C=C1C[C@]23C[C@H]1CC[C@H]2[C@@]1(C)CCC[C@@]2(C)C(=O)O[C@@H]([C@@H]3O)[C@@H]12,12.2%,
Cc1ccc(N2CCN(S(=O)(=O)N3CCCCC3)CC2)c(C)c1,17.9%,
CC1(C)CCCC2(C)C(CO)C(CO)=CCC12 (stereo not drawn),-3.82%,
CC1(C)CC2C(O)C3=C(CC(C)(O)C2C1)C(=O)OC3 (stereo not drawn),-6.87%,
NCCCNc1ccc(Nc2nccc(Nc3cc(C4CC4)[nH]n3)n2)cc1,,1.51 µM (active)
C=C(C)[C@@H]1CC[C@]2(C(=O)O)CC[C@]3(C)C(CCC4[C@@]5(C)C[C@@H](O)[C@H](O)C(C)(C)C5CC[C@]43C)C12 (stereo partly drawn),-10.7%,
CC(CCC1(O)OC2CC3C4CCC5CC(O[C@@H]6O[C@H](CO)[C@@H](O)[C@H](O)[C@H]6O[C@@H]6OC[C@@H](O)[C@H](O)[C@H]6O)C(O)CC5(C)C4CCC3(C)C2C1C)CO[C@@H]1O[C@H](CO)[C@@H](O)[C@H](O)[C@H]1O (stereo partly drawn),-5.36%,
CC1=CC(=O)[C@@]2(C(C)C)C[C@@H]12,17.7%,
O=C(O[C@@H]1O[C@H](CO)[C@@H](O)[C@H](O)[C@H]1O)c1c(O)cc(O)cc1/C=C/c1ccccc1,-23.7%,
CC1(CO)CC2C(O)C3=C(CC(C)(O)C2C1)C(=O)OC3 (stereo not drawn),-12.2%,
CC1(C)CCCC2(C)C=C(C(=O)O)C(O)CC12 (stereo not drawn),-19.1%,
CC1C2=CC(=O)OC2(O)CC2C1CCC1C(C)(C)CCC(O)C21C (stereo not drawn),0.763%,
C=C(C(=O)O)[C@H]1C[C@]2(C)[C@@H](O)CC[C@]23O[C@H]1C[C@@H]3C,18.8%,
Oc1ccc2c(-c3c(-c4ccccn4)nn4c3CCC4)ccnc2c1,,26.9 µM (active)
CC(=O)OC(CSC1CCC(=O)OC(C)CCC(=O)C1)C(=O)O (stereo not drawn),-6.87%,
C#C[C@]1(OC(C)=O)CC[C@H]2[C@@H]3CCC4=C[C@@H](OC(C)=O)CC[C@@H]4[C@H]3CC[C@@]21C,6.33%,
O=C(Nc1nnc(-c2ccc3c(c2)OCCO3)o1)C1CCCCC1,-8.33%,
CO[C@@H]1CC(OC2CCC3(C)C(CCC45CCC(C6=CC(=O)OC6)C(C)(CCC43)C5=O)C2)O[C@H](C)[C@@H]1O[C@@H]1O[C@H](CO[C@@H]2O[C@H](CO)[C@@H](O)[C@H](O)[C@H]2O)[C@@H](O)[C@H](O)[C@H]1O (stereo partly drawn),1.53%,
C=C1C2CCC3C(CCC4[C@@]3(C)CCC[C@@]4(C)C(=O)O)(C2)[C@@H]1OC(=O)/C(C)=C\C (stereo partly drawn),-8.93%,
C[C@@H]1O[C@@H](O[C@H]2[C@H](O[C@H]3[C@H](O[C@H]4CC[C@@]5(C)C(CC[C@]6(C)C5CC=C5[C@@H]7CC(C)(C)C[C@@H](O)[C@]7(C)CC[C@]56C)C4(C)C)O[C@H](C(=O)O)[C@@H](O)[C@@H]3O)O[C@H](C(=O)O)[C@H](O)[C@@H]2O)[C@H](O)[C@H](O)[C@H]1O (stereo partly drawn),-16.8%,
C=C1CC[C@@H]2[C@](C)(CO)[C@H](O)CC[C@@]2(C)[C@@H]1C/C=C1/C(=O)OC[C@@H]1O,,11.7 µM (active)
CC1(C)CC[C@]2(C(=O)O)CC[C@]3(C)C(=CCC4[C@@]5(C)C[C@@H](O)[C@H](O)[C@](C)(CO)C5CC[C@]43C)[C@@H]2[C@@H]1O (stereo partly drawn),12.5%,
